PubChem BioAssay AID2685 (National Center for Advancing Translational Sciences (NCATS), 2010)
Out of some 320,000 compounds screened, about 2,100 (0.66%) were called active. Not shown: some 53% with an inconclusive outcome. Calls follow the shape of the dose curve; as a rule, active = well fitted inhibition curve with a large enough effect in the signal ratio, with a control signal flat (not every such curve was filed as active); inconclusive = small, poorly fitted or top-dose-only effect, or effect the other way, or a change in a side signal; inactive = flat fitted curve, though single readings scatter; the % refers to the signal ratio. The full list was thinned out, with actives kept by preference.

assay: qHTS Assay for Lipid Storage Modulators in Drosophila S3 Cells; conditions: BODIPY lipid droplet fluorescence, 18-24 h, cells fed with added oleic acid; cell number change: measured here: cell count max response; series mostly up to 46.1 µM; lipid storage change, negative = inhibition: at the top concentration;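 as to cell number change: cells counted by Cell Tracker Red CMTPX staining in the red channel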; as to lipid storage change, negative = inhibition: % is scaled to controls: 0 for no effect and ±100 for the full control effect
In short: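 Laser-scanning cytometry quantifies lipid droplet accumulation (500–530 nm total intensity; droplet/cell object ratio) in oleic acid-fed (400 uM added) Drosophila S3 cells treated with a concentration series. 20 uM Triacsin C defined 100% inhibition.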
Potency is read from the fitted curve at half-maximal effect.

SMILES	lipid storage change, negative = inhibition	cell number change [%]	Potency	outcome
O=C(OCc1nc(-c2ccccc2Cl)no1)c1ccco1		1		inactive
O=C(O)c1cccc2c3c([nH]c12)CCCC3	-7.44% (inactive)	23.1		
CC1=NN(C(N)=S)C(=O)C1N=Nc1ccccc1Cl (configuration not stated)		-28.8	6.51 µM (active)	
CC1=CN2C(=N)/C(=C/c3ccc([N+](=O)[O-])o3)C(=O)N=C2S1		-16.4	14.6 µM (active)	
Cc1ccc(Nc2nc(-c3ccncc3)nc3ccccc23)cc1	6.48% (inactive)	-7.93		
COc1ccc(Nc2ccc([N+](=O)[O-])cn2)cc1	19.4% (inactive)	13.2		
c1ccc2c(c1)CCc1c(-c3ccncc3)n[nH]c1-2		7.47	18.4 µM (active)	
CC1=CC(C)C2C(=O)N(O)C(=O)C2C1 (configuration not stated)		-17.9	20.6 µM (active)	
Cc1cc(C)c(CN2CCC(N3CCC(C(=O)NCC4CCCO4)CC3)CC2)cc1C (configuration not stated)				inactive
Cc1ccc(/C=C/C(=O)Nc2sc(C)c(C)c2C(=O)OC(C)C)o1	-0.0019% (inactive)	0.157		
Cc1ccc2c(c1)S/C(=C\c1cccc[n+]1C)N2CCO	-8.13% (inactive)	-6.57		
Cc1nc2nc(NC(=O)c3ccco3)nn2c(C)c1Cl	6.53% (inactive)	16.3		
Fc1ccc(NC(=S)N2CCCc3ccccc32)cc1	7.56% (inactive)	-5.16		
CC(=O)c1ccc(S(=O)(=O)N2CCCc3ccccc32)cc1	11.7% (inactive)	13.2		
Cc1ccc2ncnc(Nc3ccccc3)c2c1		-8.5		inactive
COc1ccc(N(C)S(=O)(=O)c2cccc(C(=O)NCC(c3ccco3)N3CCCC3)c2)cc1 (configuration not stated)	13.3% (inactive)	8.75		
COc1ccc(/C=C/C(=O)NCCc2nc3ccccc3[nH]2)cc1		-8.48		inactive
CSc1cc(C)n(-c2ccccc2C)c(=S)c1C(C)=O		16.2	29.1 µM (active)	
Cc1ccc(NC(=O)c2ccccc2NS(=O)(=O)c2ccc(Cl)s2)cc1S(=O)(=O)N1CCOCC1	9.85% (inactive)	11.6		

SMILES	lipid storage change, negative = inhibition	cell number change [%]	Potency	outcome
COc1ccc(CNC(=O)CN(Cc2ccc(Cl)cc2)S(=O)(=O)c2ccccc2)cc1		26.1	20.6 µM (active)	
COc1ccc(/C(C)=N/NC(=S)NCCc2ccccc2)cc1				inactive
COCCCn1c(SCC(=O)NC(C)C)nnc1-c1ccccc1		1.73		inactive
COC(=O)C(C)SC1=N/C(=C/c2ccc(-n3cncn3)cc2)C(=O)N1 (configuration not stated)	-24.9% (inactive)	-12.1		
CN(CCc1ccccn1)Cc1ccc(Cl)c(Cl)c1	7.09% (inactive)	-4.68		
Cc1ccc(C)c(OCc2nnc(SCC(=O)NCc3ccc4c(c3)OCO4)o2)c1	5.42% (inactive)	17.4		
CC(=O)NC12CC3CC(C1)CC(C(=O)Nc1nc4ccc(S(C)(=O)=O)cc4s1)(C3)C2		-1.02		inactive
O=C(O)c1ccc(NC(=O)C2CC=CCC2C(=O)O)cc1 (configuration not stated)		3.62	0.184 µM (active)	
Cc1ccc(-c2cc(C(=O)NC3CCCC3)no2)cc1		-1.32		inactive
CCN(Cc1ccccc1)C(c1ccncc1)c1nnnn1C(C)(C)C (configuration not stated)	8.87% (inactive)	1.49		
COc1ccc(C(=O)CN2CCN(c3ccc(Cl)cc3)CC2)cc1OC	-17.5% (inactive)	16.9		
c1ccc(-n2cc(CN3CCC(N4CCOCC4)CC3)c(-c3ccc4c(c3)OCO4)n2)cc1	13.6% (inactive)	13.9		
CS(=O)(=NS(=O)(=O)c1ccc(Cl)cc1)c1ccccc1 (configuration not stated)	4.24% (inactive)	5.26		
O=C(CN1C(=O)COc2ccccc21)Nc1ccc2c(c1)OCCO2		3.43		inactive
CC(C)(C)c1ccc(OC(=O)Cn2c(C(F)(F)F)nc3ccccc32)cc1		-15.3	13 µM (active)	
COc1ccc(NC(=O)COC(=O)c2c3c(nc4ccccc24)CCCC3)cc1	-1.44% (inactive)	-10.5		
O=C(Nc1ccc(F)cc1)c1cc(Cl)sc1Cl	5.17% (inactive)	-1.56		
CC1=NN(Cc2ccccc2)C(=O)C1	-22.5% (inactive)	11.6		
Cc1cccc(C)c1OCC(=O)N/N=C/c1ccncc1	15.6% (inactive)	1.08		

SMILES	lipid storage change, negative = inhibition	cell number change [%]	Potency	outcome
O=C1N/C(=N/O)S/C1=C/c1cccnc1	-2.62% (inactive)	16		
N/C(=N\OC(=O)c1cccc2ccccc12)c1ccncc1	23.4% (inactive)	1.71		
O=C(/C=C/c1cccs1)c1cc(Cl)ccc1O	10.1% (inactive)	3.94		
COc1cc(Cl)nn(-c2ccccc2)c1=O	6.03% (inactive)	0.264		
O=C(c1cccc([N+](=O)[O-])c1)N(c1ccccn1)c1ccccn1	-6.93% (inactive)	2.68		
Cc1cc(-c2nc(C)c(C(=O)NNC(=O)NC(C)C)s2)no1		5.79		inactive
Cc1ccc(C2CC(C(F)F)n3ncc(C(=O)Nc4c(C)nn(Cc5c(F)cccc5Cl)c4C)c3N2)cc1 (configuration not stated)	0.101% (inactive)	11		
Fc1cnc(N2CCOCC2)nc1N1CCc2ccccc21	1.02% (inactive)	-10.6		
CCOC(=O)c1sc(Nc2cccc(C)c2C)nc1C				inactive
C=CCNC(=S)NNC(=O)C(CC(C)C)CC(C)O (configuration not stated)	-5.62% (inactive)	1.94		
COc1cc(C(=O)NCc2nnc(SCC(=O)Nc3cc(C)cc(C)c3)o2)cc(OC)c1OC		6.53		inactive
COc1cccc(NC(=O)COc2ccc(C(=S)N3CCN(C)CC3)cc2OC)c1			8.2 µM (active)	
COC(=O)Cn1c(=NC(=O)c2cc(OC)cc(OC)c2)sc2cc(OC)ccc21	-18.2% (inactive)	-0.279		
Cc1ccc(NS(=O)(=O)c2ccc(NS(=O)(=O)c3cccs3)cc2)cc1				inactive
COc1ccc(C2N=C(c3ccccc3)NC(c3ccccc3)=N2)cc1		1.5		inactive
Cc1noc(C)c1COc1ccc(C(=O)NCCc2ccc(S(N)(=O)=O)cc2)cc1	23% (inactive)	9.63		
Cc1ccc(S(=O)(=O)c2c(C)cc(C)[nH]c2=O)c(C)c1	-7.93% (inactive)	17.9		
Cc1c(CC(=O)N2CCC(C(N)=O)CC2)c(=O)oc2cc3c(cc12)CCC1(CCCCC1)O3		-23.7	13 µM (active)	
